Laboratory results published in PubChem BioAssay (NCATS).
Records with an inconclusive call do not appear. Where a call stands in place of a potency, no number is given. Calls of active or inactive are those of the source. Calls come from the whole dose curve; as a rule, active = well fitted curve in the direction sought with a large enough effect; inconclusive = small, poorly fitted or top-dose-only effect, or another doubt; inactive = no such curve, though single readings can be large; an effect the other way counts as inactive or inconclusive.

Test system: not listed separately
Experiment: qHTS for Inhibitors of Ubiquitin-specific Protease USP2a Using CHOP2 as the Reporter: K633 Counterscreen (AID 652168)
Details: No-enzyme DiUb K48 IQF substrate fluorescence interference, kinetic; series mostly up to 57.5 µM
In short: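 Cell-free interference counterscreen without USP2a: compounds pinned into enzyme-free buffer (20 mM Tris pH 8, 2 mM beta-mercaptoethanol, 0.05% Chaps), then DiUb K48-4IQF substrate added (100 nM stock); fluorescence read kinetically, Ex 525/Em 598.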

SMILES	outcome
O=C(Nc1nc(-c2ccccc2)cs1)c1ccncc1NS(=O)(=O)c1cccc2cccnc12	inactive
Cc1ccc(S(=O)(=O)Nc2ccc(Br)cc2C(=O)Nc2nc(-c3ccccc3)cs2)cc1	inactive
N#Cc1ccc(N[S+](=O)([O-])c2ccc(Nc3nc(-c4ccccc4)cs3)cc2)cc1	inactive
O=[S+]([O-])(NCc1nccs1)c1ccc(Nc2nc(-c3ccccc3)cs2)cc1	inactive
O=S(=O)(Nc1nccs1)c1ccc(Nc2nc(-c3ccccc3)cs2)cc1	inactive
Cc1ccc(S(=O)(=O)Nc2cc3c(cc2C(=O)Nc2nc(-c4ccccc4)cs2)OCO3)cc1	inactive

Test system: not listed separately
Experiment: qHTS for Inhibitors of Ubiquitin-specific Protease USP2a Using CHOP2 as the Reporter: Cytotox Assay (AID 652170); note: nearly all actives have a fitted effect of over 70% in size; note: potency is the fitted concentration of half-maximal effect
Details: HCT116 viability, CellTiter-Glo luminescence, 72 h; series mostly up to 46.1 µM
In short: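 HCT116 human colon cancer cells, 600 per well in DMEM with 10% FBS, exposed to compounds for 72 hr at 37 deg C. ATP measured by CellTiter-Glo luminescence, normalized to DMSO cells and no-cell background.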

SMILES	Potency
O=C(Nc1nc(-c2ccccc2)cs1)c1ccncc1NS(=O)(=O)c1cccc2cccnc12	inactive
NS(=O)(=O)c1ccc(Nc2nc(-c3ccccc3)cs2)cc1	inactive
N#Cc1ccc(NS(=O)(=O)c2ccc(NC(=O)Cc3ccc(F)c(Cl)c3)cc2)cc1	inactive
N#Cc1ccc(NS(=O)(=O)c2ccc(NC(=O)Cc3ccc(Cl)c(Cl)c3)cc2)cc1	inactive
Cc1ccc(S(=O)(=O)Nc2ccc(Br)cc2C(=O)Nc2nc(-c3ccccc3)cs2)cc1	4.69 µM (active)
N#Cc1ccc(N[S+](=O)([O-])c2ccc(Nc3nc(-c4ccccc4)cs3)cc2)cc1	inactive
O=[S+]([O-])(NCc1nccs1)c1ccc(Nc2nc(-c3ccccc3)cs2)cc1	inactive
O=S(=O)(Nc1nccs1)c1ccc(Nc2nc(-c3ccccc3)cs2)cc1	inactive
Cc1ccc(S(=O)(=O)Nc2cc3c(cc2C(=O)Nc2nc(-c4ccccc4)cs2)OCO3)cc1	16.6 µM (active)

Molecular target: Ubiquitin carboxyl-terminal hydrolase 2 (Homo sapiens) (UniProt O75604)
Sequence (O75604 whole entry, looked up): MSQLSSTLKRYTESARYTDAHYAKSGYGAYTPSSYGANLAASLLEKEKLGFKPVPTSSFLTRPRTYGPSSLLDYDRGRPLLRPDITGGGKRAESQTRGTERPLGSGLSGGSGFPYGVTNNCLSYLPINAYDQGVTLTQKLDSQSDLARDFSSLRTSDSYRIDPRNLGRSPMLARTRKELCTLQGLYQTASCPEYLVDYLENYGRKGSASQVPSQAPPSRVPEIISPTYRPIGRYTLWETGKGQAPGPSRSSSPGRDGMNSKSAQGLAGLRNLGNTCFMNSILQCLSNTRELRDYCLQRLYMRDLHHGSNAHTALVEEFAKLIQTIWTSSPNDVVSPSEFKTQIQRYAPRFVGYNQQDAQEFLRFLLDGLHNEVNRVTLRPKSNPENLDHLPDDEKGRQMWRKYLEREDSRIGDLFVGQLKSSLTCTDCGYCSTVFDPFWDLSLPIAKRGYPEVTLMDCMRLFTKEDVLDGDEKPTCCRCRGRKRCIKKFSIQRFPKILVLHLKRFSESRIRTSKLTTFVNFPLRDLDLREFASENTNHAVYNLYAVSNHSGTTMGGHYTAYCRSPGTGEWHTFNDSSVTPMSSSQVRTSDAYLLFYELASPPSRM
Experiment: qHTS for Inhibitors of Ubiquitin-specific Protease USP2a Using CHOP2 as the Reporter: K484 Substrate (AID 652173);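 note: cleavage of internally quenched K48 di-ubiquitin substrate measured as rising fluorescence over time; nearly all actives have a fitted effect of over 70% in size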; note: potency is the fitted concentration of half-maximal effect
Details: USP2 cleavage of DiUb K48 IQF substrate, fluorescence; series mostly up to 57.5 µM
In short: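 USP2 (dispensed at 5 nM) was pinned with compounds, then DiUb K48 internally quenched fluorescent substrate (dispensed at 100 nM) was added. The buffer was 20 mM Tris pH 8, 2 mM beta-mercaptoethanol and 0.05% CHAPS. Cleavage was read kinetically as rising fluorescence, Ex 525/Em 598.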

SMILES	Potency
O=C(Nc1nc(-c2ccccc2)cs1)c1ccncc1NS(=O)(=O)c1cccc2cccnc12	7.69 µM (active)
NS(=O)(=O)c1ccc(Nc2nc(-c3ccccc3)cs2)cc1	21.7 µM (active)
N#Cc1ccc(NS(=O)(=O)c2ccc(NC(=O)Cc3ccc(F)c(Cl)c3)cc2)cc1	24.3 µM (active)
N#Cc1ccc(NS(=O)(=O)c2ccc(NC(=O)Cc3ccc(Cl)c(Cl)c3)cc2)cc1	7.69 µM (active)
Cc1ccc(S(=O)(=O)Nc2ccc(Br)cc2C(=O)Nc2nc(-c3ccccc3)cs2)cc1	0.968 µM (active)
N#Cc1ccc(N[S+](=O)([O-])c2ccc(Nc3nc(-c4ccccc4)cs3)cc2)cc1	inactive
O=[S+]([O-])(NCc1nccs1)c1ccc(Nc2nc(-c3ccccc3)cs2)cc1	inactive
O=S(=O)(Nc1nccs1)c1ccc(Nc2nc(-c3ccccc3)cs2)cc1	inactive
Cc1ccc(S(=O)(=O)Nc2cc3c(cc2C(=O)Nc2nc(-c4ccccc4)cs2)OCO3)cc1	1.37 µM (active)

Molecular target: Calcium and integrin-binding protein 1 (Homo sapiens) (UniProt Q99828)
Sequence (Q99828 whole entry, looked up): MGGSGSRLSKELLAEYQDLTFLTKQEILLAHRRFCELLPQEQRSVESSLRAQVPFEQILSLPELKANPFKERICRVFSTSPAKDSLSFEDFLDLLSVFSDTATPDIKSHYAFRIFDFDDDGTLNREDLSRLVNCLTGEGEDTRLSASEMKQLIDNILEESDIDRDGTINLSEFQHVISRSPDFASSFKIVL
Experiment: Confirmatory qHTS for Identification of Calcium Integrin Binding Protein 1 (CIB1) Competitor (AID 1508617); note: nearly all actives have a fitted effect of over 65% in size; note: potency is the fitted concentration of half-maximal effect
Details: CIB1 binding competition assay, biochemical qHTS; series mostly up to 114 µM
In short: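 Fluorescence polarization competition: CIB1-GST (1 uM final) in 5 mM HEPES pH 7.4, 125 mM NaCl, 5 mM CaCl2, 0.01% Tween20 preincubated 15 min RT with compound (up to 114 uM), then FITC-alphaIIb peptide (100 nM) added, 15 min RT.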

SMILES	Potency
O=C(NNC(=O)c1nc2ccccc2[nH]1)OCc1ccccc1	inactive
c1ccc(-n2ccc(-c3nnc4n3CCCCC4)c2)cc1	50.1 µM (active)
NC(=O)C1CCN(c2ncc(Br)s2)CC1	50.1 µM (active)
Oc1cccc2cc(N3CCCC3)cnc12	inactive
O=C(Nc1nc(-c2ccccc2)cs1)c1ccncc1NS(=O)(=O)c1cccc2cccnc12	35.5 µM (active)
O=C1CCCC2=C1C(c1cccnc1Br)N=C(Nc1nc3ccccc3o1)N2 (stereo not given)	inactive
NS(=O)(=O)c1ccc(Nc2nc(-c3ccccc3)cs2)cc1	50.1 µM (active)
N#Cc1ccc(NS(=O)(=O)c2ccc(NC(=O)Cc3ccc(F)c(Cl)c3)cc2)cc1	inactive
N#Cc1ccc(NS(=O)(=O)c2ccc(NC(=O)Cc3ccc(Cl)c(Cl)c3)cc2)cc1	inactive
CN(C(=O)c1cccs1)c1cccnc1	31.6 µM (active)
CC(=O)NC(c1cccs1)c1cc(Br)c2cccnc2c1O (stereo not given)	inactive
Cc1ccc2nc3sc(C(=O)NCc4ccco4)cc3cc2c1	inactive
O=C(c1ccc(-c2cc(O)c3ncccc3c2)cc1)N1CCNCC1	inactive
CC1CCC2(C1)N=C(Nc1nc3ccccc3o1)NC1=C2C(=O)CCC1 (stereo not given)	inactive
O=C(O)c1ccc(O)c2ncc(-c3n[nH]nc3-c3ccccc3)cc12	inactive
CC1(C)OB(c2ccc(O)c3ncc(N4CCNCC4)cc23)OC1(C)C	31.6 µM (active)

SMILES	Potency
Cc1ccc(S(=O)(=O)Nc2ccc(Br)cc2C(=O)Nc2nc(-c3ccccc3)cs2)cc1	inactive
CN1CCN(c2ccc(-c3cc(O)c4ncccc4c3)cc2)CC1	inactive
Cc1ccsc1C1N=C(Nc2nc3ccccc3o2)NC2=C1C(=O)CCC2 (stereo not given)	inactive
NC(=O)c1cccc(-c2cnc3c(O)ccc(C(=O)O)c3c2)c1	inactive
O=C1CCC2=C1C1(CCCC1)N=C(Nc1nc3ccccc3o1)N2	inactive
NC[C@@H](O)c1ccc(O)c(O)c1	inactive
N#Cc1ccc(N[S+](=O)([O-])c2ccc(Nc3nc(-c4ccccc4)cs3)cc2)cc1	44.7 µM (active)
Fc1ccc(NC(=S)Nc2nnc(-c3ccncc3)s2)cc1C(F)(F)F	inactive
Cc1ccc(CNc2ncnc3ccc(-c4ccc([C@@H](C)O)o4)cc23)o1	inactive
O=[S+]([O-])(NCc1nccs1)c1ccc(Nc2nc(-c3ccccc3)cs2)cc1	50.1 µM (active)
O=C(O)c1ccccc1SC1=NS(=O)(=O)c2ccccc21	inactive
O=S(=O)(Nc1nccs1)c1ccc(Nc2nc(-c3ccccc3)cs2)cc1	50.1 µM (active)
C=CCNc1oc(-c2ccc(Cl)cc2)nc1C#N	44.7 µM (active)
Cc1ccc(S(=O)(=O)Nc2cc3c(cc2C(=O)Nc2nc(-c4ccccc4)cs2)OCO3)cc1	inactive
Cc1ccc(C(=O)NC(c2ccco2)c2cc(Cl)c3cccnc3c2O)cc1 (stereo not given)	inactive
